PubChem BioAssay (NCATS)
Inconclusive results are not listed. Entries that show only a call come without a potency. Unmarked numbers belong to inactive results. Calls of active or inactive are those of the source. Calls follow the shape of the dose curve; as a rule, active = well fitted curve in the direction sought with a large enough effect; inconclusive = small, poorly fitted or top-dose-only effect, or another doubt; inactive = no such curve, though single readings can be large; an effect the other way counts as inactive or inconclusive.

Columns and labels:
[1] = target: Cellular tumor antigen p53 (Homo sapiens) (UniProt P04637); assay: Primary qHTS for small molecule compounds that upregulate eGFP-tagged delta133p53alpha (in N-terminal) cells. (AID 2060322); conditions: NCI-H358 eGFP-delta133p53alpha fluorescence, 24 h; activation: hits give high values; also: nearly all actives have a fitted effect of over 75% in size; also: potency is read from the fitted curve at half-maximal effect
Chain of Cellular tumor antigen p53 (Homo sapiens) (P04637 whole entry, looked up): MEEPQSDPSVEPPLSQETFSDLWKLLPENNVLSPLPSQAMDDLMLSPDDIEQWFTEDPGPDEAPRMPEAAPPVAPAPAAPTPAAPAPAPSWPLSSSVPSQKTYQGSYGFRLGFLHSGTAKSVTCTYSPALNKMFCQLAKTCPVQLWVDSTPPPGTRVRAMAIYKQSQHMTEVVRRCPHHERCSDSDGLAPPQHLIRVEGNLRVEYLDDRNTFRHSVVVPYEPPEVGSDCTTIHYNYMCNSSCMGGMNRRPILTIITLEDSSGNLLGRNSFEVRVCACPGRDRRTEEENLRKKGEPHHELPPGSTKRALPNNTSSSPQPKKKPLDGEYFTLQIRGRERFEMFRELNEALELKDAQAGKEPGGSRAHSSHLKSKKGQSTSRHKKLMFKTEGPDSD
In short: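 NCI-H358 cells pre-induced 24 h with 10 ng/ml doxycycline to express N-terminal eGFP-delta133p53alpha, then dosed 24 h at 37C without doxycycline; fixed, Hoechst-stained, GFP intensity by laser scanning cytometry, normalized to DMSO (0%) and 57.5 uM 5-azacytidine (100%).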

[2] = target: Aldehyde dehydrogenase, mitochondrial (Homo sapiens) (UniProt P05091); assay: qHTS for Inhibitors of the Aldehyde Dehydrogenase Family (ALDH2) Primary screen (AID 2061308); conditions: ALDH2 enzyme inhibition qHTS, 1536-well; series mostly up to 56 µM; also: nearly all actives have a fitted effect of over 55% in size
[3] = target: Retinaldehyde dehydrogenase 3 (Homo sapiens) (UniProt P47895); assay: qHTS for Inhibitors of the Aldehyde Dehydrogenase Family (ALDH1A3) Primary screen (AID 2061315); conditions: ALDH inhibition qHTS; series mostly up to 56 µM

Row | Structure (SMILES) | activation [1] | Potency [2] | Potency [3] | Potency [1]
1 | CC1=C(C)C(=O)OC(C(C)C2C(O)CC3C4C5OC5C5(O)CC(OC6OC(CO)C(O)C(O)C6O)CC(O)C5(C)C4CCC32C)C1 (stereo unspecified) | -6.87% | inactive | inactive | 
2 | C/C=C/C=C/C=C/C(=O)OC1C=C(C=O)C(O)(C(=O)O)C2(C)CCCC(C)(C)C12 (stereo unspecified) | -9.92% | inactive | inactive | 
3 | C[C@@H]1CC[C@]2(C(=O)O)CC[C@]3(C)C(=CCC4[C@@]5(C)C[C@@H](O)[C@@H](O)C(C)(C)C5CC[C@]43C)C2[C@]1(C)O (stereo partly specified) | -5.36% | inactive | inactive | 
4 | Cc1ccccc1CN1C2=NCCN2C(=O)C2=C1CCN(Cc1ccccc1)C2 | 29% | inactive | inactive | 
5 | CN1C(=O)c2ccccc2-n2c(nc3ccccc3c2=O)[C@@]12O[C@H]2c1ccccc1 | 13% | inactive | inactive | 
6 | Cc1cc2c(cc1N1C(=O)c3cccc4c(CCCO)ccc(c34)C1=O)n(C)c(=O)n2C | 5% | inactive | inactive | 
7 | CC(C)(O)C1CC(=O)C2(C)C(CCC3(C)C(c4ccoc4)OC(=O)C4OC432)C12CCC(=O)OC2 (stereo unspecified) | -3.57% | inactive | inactive | 
8 | COC(=O)C1=COC(OC2OC(CO)C(O)C(O)C2O)C2C1C=CC2(O)CO (stereo unspecified) | -3.57% | inactive | inactive | 
9 | CC1(CO)CC(O)C2(C)CCC3(C)C(=CCC4C5(C=O)CCC(OC6OC(C(=O)O)C(O)C(O)C6OC6OC(C(=O)O)C(O)C(O)C6O)C(C)(C)C5CCC43C)C2C1 (stereo unspecified) | -10.7% | inactive | inactive | 
10 | COc1cc(/C=C/C(=O)O[C@@H]2C[C@](O)(C(=O)O)C[C@@H](O)[C@H]2O)ccc1O | 3.57% | inactive | inactive | 
11 | COc1ccc(/C=C\C(=O)O)c(O[C@@H]2O[C@H](CO)[C@@H](O)[C@H](O)[C@H]2O)c1 | -7.63% | inactive | inactive | 
12 | O=C1NC(Cc2c[nH]c3ccccc23)C(=O)NC1Cc1cnc[nH]1 (stereo unspecified) | -5.36% | inactive | inactive | 
13 | O=C(Cc1ccc(Cl)cc1)Nc1cnccc1C(=O)O | -12.3% | inactive | inactive | 
14 | CC1OC(OC2C(O)C(C(=O)O)OC(OC3CCC4(C)C(CCC5(C)C4C=CC4=C6CC(C)(C)CC(O)C6(C)CCC45C)C3(C)C)C2OC2OCC(O)C(O)C2O)C(O)C(O)C1O (stereo unspecified) | -19.1% | inactive | inactive | 
15 | Nc1nc2c(ncn2[C@@H]2O[C@@H]3COP(=O)(O)O[C@H]3[C@H]2O)c(=O)[nH]1 | 12.3% | inactive | inactive | 
16 | CC1CCC(=O)CC(SCC(O)C(=O)O)CCC(=O)O1 (stereo unspecified) | -26% | inactive | inactive | 
17 | CC1(C)CCCC2(C)C(CO)C(CO)=CCC12 (stereo unspecified) | -3.82% | inactive | inactive | 
18 | CC(=O)OCCC(C)CCC1C(C)(O)CCC2C(C)(C)CCCC21C (stereo unspecified) | 6.87% | inactive | inactive | 
19 | Cn1ccnc1CCOC(c1cc2nccc(C(=O)O)c2[nH]1)c1ccccc1Cl (stereo unspecified) | -5% | inactive | inactive | 
20 | COc1c2c(nc3occc13)C(CC=C(C)C)(OC)C(O)CC2 (stereo unspecified) | 5.34% | inactive | inactive | 
21 | COC1/C=C/C(C)(O)C(SCC(N)C(=O)O)CC(=O)OC(C)C(C)CC/C=C/1C (stereo unspecified) | 0.763% | inactive | inactive | 
22 | CC(O)/C=C/C1C(C)C(O[C@@H]2O[C@H](CO)[C@@H](O)[C@H](O)[C@H]2O)C(O)CC1(C)C (stereo partly specified) | 12.2% | inactive | inactive | 
23 | CC(=O)OC1C(OC(=O)c2ccccc2)C2C(=C(C)CCC2(C)C)C23CCC(C)(C2)C(=O)CC13 (stereo unspecified) | -13% | inactive | inactive | 
24 | CC(=O)OC1C(=O)C2C3OCC4=C3[C@@](C)(CC[C@@H]4O)CC[C@]2(C)[C@H]1C(C)C (stereo partly specified) | -14.5% | inactive | inactive | 
25 | C=C1CCCC2(C)CCC(C(C)(C)OC3OC(C)C(O)C(O)C3OC(=O)/C(C)=C\C)CC12 (stereo unspecified) | -19.8% | inactive | inactive | 
26 | C[C@@H]1C[C@H]2O[C@@H]2/C=C\C=C\C(=O)Cc2c(Cl)c(O)cc(O)c2C(=O)O1 |  | inactive | inactive | 4.53 µM (active)
27 | CC1CCC2(CO)C(C(=O)O)=CCCC2C1(C)CCc1ccoc1 (stereo unspecified) | 14.3% | inactive | inactive | 
